The results in this text go back to PubChem BioAssay AID504467 (National Center for Advancing Translational Sciences (NCATS), 2011).

In all, about 330,000 compounds went through this assay and about 7,700 (2.3%) were called active. Another 26% or so got no clear call; they are omitted. This is one part of a sample in which actives are shown more often than they occur. Calls follow the shape of the dose curve; as a rule, active = well fitted inhibition curve with a large enough effect; inconclusive = small, poorly fitted or top-dose-only effect, or effect the other way; inactive = flat fitted curve, though single readings scatter.
% is scaled to controls: 0 for no effect and ±100 for the full control effect; potency is read from the fitted curve at half-maximal effect.

The assay is described as follows: qHTS screen for small molecules that inhibit ELG1-dependent DNA repair in human embryonic kidney (HEK293T) cells expressing luciferase-tagged ELG1. Also: nearly all actives have a fitted effect of over 55% in size. To be noted: HEK293T ELG1-luciferase reporter, luminescence, 16 h, DNA damage induced by 5-fluorouridine; series mostly up to 46.1 µM; activity change, negative = inhibition: at the top concentration. A digest of the protocol: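 Step one: seed 2,000 cells per well. Step two: pin-transfer compound or DMSO alongside 5-fluorouridine. Step three: incubate 16 hr, 37 °C, 5% CO2. Step four: add ONE-Glo, wait 30 min, read luminescence.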
(In general: qHTS replaces the single test concentration by a dilution series.)
`Cc1c(Oc2cc(NN3CCCCC3)c([N+](=O)[O-])cc2[N+](=O)[O-])cccc1[N+](=O)[O-]`: the “activity change, negative = inhibition” value is 27.2% (inactive). In the case of `O=C(O)c1ccccc1NC(=O)C1C2CCC(O2)C1C(=O)O` (configuration not stated), the “activity change, negative = inhibition” value was 27.7% (inactive).

With `CCCCCn1c(=O)c(C(=O)NCc2ccccc2)c(O)c2ccccc21`, the “activity change, negative = inhibition” value is -26.2% (inactive).

With `COc1cccc(OC)c1C(=O)NC(=S)N1C[C@H]2C[C@H](C1)c1cccc(=O)n1C2`, the “activity change, negative = inhibition” value is 18% (inactive).

Consider `c1ccc(CC2CCCCN2)cc1` (configuration not stated), for which the “activity change, negative = inhibition” value was 0.138% (inactive). `COC(=O)[C@@H]1C(OC(=O)c2ccccc2)CC2CCC1N2C` (some centres not stated): the “activity change, negative = inhibition” value was 2.1% (inactive). For the molecule `COc1ccc(N2C(=O)/C(=C/c3ccco3)C(=O)NC2=S)cc1`, the “activity change, negative = inhibition” value was -10.8% (inactive). On the same count and under the same terms, as for `COC(=O)C1=C(c2ccc(Cl)c(C(F)(F)F)c2)C[C@@H]2CC[C@H]1N2C(=O)NC(C)C`, the figure is -3.51% (inactive).

`O=C(/C=C/c1cccs1)c1cc(Cl)ccc1OC(=O)N1CCOCC1`: the Potency was 18.4 µM (active). On to `CCc1ccc(OCC(=O)N2CCN(CC(=O)Nc3ccccc3Cl)CC2)cc1`, for which the “activity change, negative = inhibition” value was -14.5% (inactive).

On to `O=C(c1cc2nc(-c3ccccc3)cc(-c3ccccc3)n2n1)N1CCC2(CC1)OCCO2`, for which the Potency is 20.6 µM (active). Take `C[C@]12CCC3C(CC[C@H]4C[C@@H](O)CC[C@]34C)C1CC[C@@H]2O` (some centres not stated): the “activity change, negative = inhibition” value was 5.31% (inactive). Same read-out and setting: as for `CN(c1ccccc1)c1ccc([N+](=O)[O-])c2nonc12`, the figure is -0.77% (inactive); as for `Oc1cc2c(cc1CN1CCN(c3ccccc3)CC1)OCO2`, 4.24% (inactive).

For `COC(=O)C1=C(c2ccc(F)cc2OCc2ccccc2)C[C@@H]2CC[C@H]1N2C(=O)NCc1ccc(C(C)(C)C)cc1`, the “activity change, negative = inhibition” value was 1.55% (inactive). `CCOc1cccc(=NC2CCCCC2)c2c(C)[nH]c(C)c12`: the Potency was 10.3 µM (active).

In the case of `COC(=O)C1=C(c2ccc(Cl)c(C(F)(F)F)c2)C[C@@H]2CC[C@H]1N2C(=O)NC1CC1`, the “activity change, negative = inhibition” value is -20.8% (inactive). Regarding `Cc1ncc(CC(=O)n2cc(C(=O)c3cc(Cl)ccc3O)cn2)s1`, the Potency was 20.6 µM (active). As to `COc1ccc(CNCCc2ccc3c(c2)OCO3)c(OC)c1OC`, the “activity change, negative = inhibition” value was -12.2% (inactive). The same measure, in the same setting: next, `O=C(NC(=S)N1C[C@H]2C[C@H](C1)c1cccc(=O)n1C2)c1ccc(F)cc1`: 1.64% (inactive). On to `CC1CCC(N(C)C2CCN(C)CC2)CC1` (configuration not stated), for which the “activity change, negative = inhibition” value was -6.89% (inactive). On the same count and under the same terms, as for `C[C@]12CC[C@H](O)CC1=C([N+](=O)[O-])CC1C2CC[C@@]2(C)C1CC[C@@H]2O` (some centres not stated), the figure is -28% (inactive).
